From the supplement of paper PMC3342239 come the findings set out here.

Structures are written as SMILES. Structures can show the parent of a compound that is named as a salt.

For one test, the system named is Saccharomyces cerevisiae. Description: fraction of cells in G1 phase (DNA content, flow cytometry); higher = more cells with unreplicated DNA (G1 delay). The note with it: temperature: 30 C; YPD; BY4741 PDR5+ SNQ2+; drug added to: actively dividing cells; 4.33 h. The procedure:
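S. cerevisiae cultures in YPD at 30°C were treated with each drug of the Enzo FDA-approved library at 20 µg/ml (final µM given per drug). Cells were fixed after 6–7 h (S1) or 6 h (S2), or after 4.33 h for BY4741 (S3), then stained with SYTOX Green. %G1 is the Dean-Jett-Fox G1 peak area divided by the G1+G2/M peak areas, written as a fraction and averaged over at least two independent experiments. DMSO reference: mean ~0.49; >0.60 is called High G1 and <0.3876 Low G1. Scale: lower means mitotic delay.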
(In general: A flow cytometer gives signals particle by particle.)
Take `CC(=O)[C@]1(O)Cc2c(O)c3c(c(O)c2[C@@H](O[C@H]2C[C@H](N)[C@H](O)[C@H](C)O2)C1)C(=O)c1ccccc1C3=O` [Idarubicin] (40.2005 µM): the “fraction of cells in G1 phase” value stood at 0.14. As to `CO[C@H]1C[C@@H]2CC[C@@H](C)[C@@](O)(O2)C(=O)C(=O)N2CCCC[C@H]2C(=O)O[C@H]([C@H](C)C[C@@H]2CC[C@@H](O)[C@H](OC)C2)CC(=O)[C@H](C)/C=C(\C)[C@@H](O)[C@@H](OC)C(=O)[C@H](C)C[C@H](C)/C=C/C=C/C=C/1C` [Rapamycin] (21.8771 µM), the “fraction of cells in G1 phase” value is 0.625. Consider `C=C1/C(=C\C=C2/CCC[C@]3(C)[C@@H]([C@H](C)CCCC(C)C)CC[C@@H]23)C[C@@H](O)C[C@@H]1O` [Alfacalcidol] (49.9188 µM), for which the “fraction of cells in G1 phase” value worked out at 0.469.

The same test, now with this note: temperature: 30 C; YPD; JTY2953 pdr5 snq2 (sensitized); drug added to: actively dividing cells; 6 h.
As to `COC1=C(OC)C(=O)C(CCCCCCCCCCO)=C(C)C1=O` [Idebenone] (59.0933 µM), the “fraction of cells in G1 phase” value was determined as 0.472.

With `CO[C@H]1C[C@@H]2CC[C@@H](C)[C@@](O)(O2)C(=O)C(=O)N2CCCC[C@H]2C(=O)O[C@H]([C@H](C)C[C@@H]2CC[C@@H](O)[C@H](OC)C2)CC(=O)[C@H](C)/C=C(\C)[C@@H](O)[C@@H](OC)C(=O)[C@H](C)C[C@H](C)/C=C/C=C/C=C/1C` [Rapamycin] (21.8771 µM), the “fraction of cells in G1 phase” value turned out to be 0.788. On the same count and under the same terms, the result for `CC[C@H](c1ccc(O)cc1)[C@@H](CC)c1ccc(O)cc1` [Hexestrol] (73.9714 µM) reads 0.481; that for `C=C1/C(=C\C=C2/CCC[C@]3(C)[C@@H]([C@H](C)CCCC(C)C)CC[C@@H]23)C[C@@H](O)C[C@@H]1O` [Alfacalcidol] (49.9188 µM), 0.651.

The same test, now with this note: temperature: 30 C; YPD; JTY2953 pdr5 snq2 (sensitized); drug added to: cultures diluted from stationary phase; 6-7 h.
In the case of `COC(=O)C1=C(C)NC(C)=C(C(=O)OCCN2CCN(C(c3ccccc3)c3ccccc3)CC2)C1c1cccc([N+](=O)[O-])c1` (stereo not given) [Manidipine] (32.7484 µM), the “fraction of cells in G1 phase” value came out at 0.554. Same read-out and setting: the same measure for `CC1=C(/C=C/C(C)=C/C=C/C(C)=C/C=C/C=C(C)/C=C/C=C(C)/C=C/C2=C(C)C(=O)CCC2(C)C)C(C)(C)CCC1=O` [Canthaxanthin] (35.4071 µM): 0.527; for `CC(=O)[C@]1(O)Cc2c(O)c3c(c(O)c2[C@@H](O[C@H]2C[C@H](N)[C@H](O)[C@H](C)O2)C1)C(=O)c1ccccc1C3=O` [Idarubicin] (40.2005 µM): 0.291.

For the compound `CO[C@@H]1[C@H](OC(=O)/C=C/C=C/C=C/C=C/C(=O)O)CC[C@]2(CO2)[C@H]1[C@@]1(C)O[C@@H]1CC=C(C)C` [Fumagillin] (43.6151 µM), the “fraction of cells in G1 phase” value came out at 0.518. For `COC(=O)Nc1nc2cc(C(=O)c3ccccc3)ccc2[nH]1` [Mebendazol] (67.7277 µM), the “fraction of cells in G1 phase” value was determined as 0.352. Consider `CC(=O)Nc1ccc(OCC(O)CNC(C)C)cc1` (stereo not given) [Practolol] (75.0911 µM), for which the “fraction of cells in G1 phase” value was 0.506.

Take `COc1cc2c(cc1OC)C(=O)C(CC1CCN(Cc3ccccc3)CC1)C2` (stereo not given) [Donepezil HCl] (48.0769 µM): the “fraction of cells in G1 phase” value is 0.515. For the compound `c1ccc([C@H]2CN3CCSC3=N2)cc1` [Levamisole HCl] (97.8973 µM), the “fraction of cells in G1 phase” value was determined as 0.488.

On to `CC(C[N+](C)(C)C)OC(N)=O` (stereo not drawn) [Carbamyl-beta-methylcholine Cl] (124.05 µM), for which the “fraction of cells in G1 phase” value worked out at 0.5.

Turning to `CC(=O)Nc1ccc(CC(=O)O)cc1` [Actarit] (103.52 µM), the “fraction of cells in G1 phase” value is 0.521. On to `CC(=O)CCCCn1c(=O)c2c(ncn2C)n(C)c1=O` [Pentoxifylline] (71.8614 µM), for which the “fraction of cells in G1 phase” value came out at 0.487. As to `CCOC(=O)C1=C(C)NC(C)=C(C(=O)OCC)C1c1ccccc1/C=C/C(=O)OC(C)(C)C` [Lacidipine] (43.9024 µM), the “fraction of cells in G1 phase” value stood at 0.516. For `O=C(CCNNC(=O)c1ccncc1)NCc1ccccc1` [Nialamide] (67.0359 µM), the “fraction of cells in G1 phase” value amounted to 0.512. As for `O=c1[nH]c(=O)n([C@H]2C[C@H](O)[C@@H](CO)O2)cc1I` [Idoxuridine] (56.4808 µM), the “fraction of cells in G1 phase” value was found to be 0.515. With `O=P(O)(O)C(Cl)(Cl)P(=O)(O)O` [Clodronate disodium] (81.6683 µM), the “fraction of cells in G1 phase” value amounted to 0.505. Consider `COCCOC(=O)C1=C(C)NC(C)=C(C(=O)OC/C=C/c2ccccc2)C1c1cccc([N+](=O)[O-])c1` (stereo not given) [Cilnidipine] (40.6064 µM), for which the “fraction of cells in G1 phase” value came to 0.494. For the compound `CS(=O)(=O)CCNCc1ccc(-c2ccc3ncnc(Nc4ccc(OCc5cccc(F)c5)c(Cl)c4)c3c2)o1` [Lapatinib] (34.4192 µM), the “fraction of cells in G1 phase” value is 0.565. `COc1cc(NS(=O)(=O)c2ccc(N)cc2)nc(OC)n1` [Sulfadimethoxine] (64.4467 µM): the “fraction of cells in G1 phase” value is 0.48. Take `COC1=C(OC)C(=O)C(CCCCCCCCCCO)=C(C)C1=O` [Idebenone] (59.0933 µM): the “fraction of cells in G1 phase” value was determined as 0.693. For `CO[C@H]1C[C@@H]2CC[C@@H](C)[C@@](O)(O2)C(=O)C(=O)N2CCCC[C@H]2C(=O)O[C@H]([C@H](C)C[C@@H]2CC[C@@H](O)[C@H](OC)C2)CC(=O)[C@H](C)/C=C(\C)[C@@H](O)[C@@H](OC)C(=O)[C@H](C)C[C@H](C)/C=C/C=C/C=C/1C` [Rapamycin] (21.8771 µM), the “fraction of cells in G1 phase” value was 0.701. Same read-out and setting: the result for `C=CC[N+]1([C@H]2C[C@H]3[C@@H]4CC[C@H]5C[C@H](O)[C@@H](N6CCOCC6)C[C@]5(C)[C@H]4CC[C@]3(C)[C@H]2OC(C)=O)CCCC1` [Rocuronium bromide] (37.7508 µM) reads 0.479. Still for that read-out and setting: the result for `C[C@]12CC[C@@H]3c4ccc(O)cc4CC[C@H]3[C@@H]1C[C@@H](O)[C@@H]2O` [Estriol] (69.3505 µM) reads 0.535; that for `CCOC(=O)C1=C[C@]2(CC)CCCN3CCc4c(n1c1ccccc41)[C@@H]32` [Vinpocetine] (57.0671 µM), 0.439; that for `CC[C@H](c1ccc(O)cc1)[C@@H](CC)c1ccc(O)cc1` [Hexestrol] (73.9714 µM), 0.895. Take `C[C@@H](O[C@H]1OCCN(Cc2n[nH]c(=O)[nH]2)[C@H]1c1ccc(F)cc1)c1cc(C(F)(F)F)cc(C(F)(F)F)c1` [Aprepitant] (37.4225 µM): the “fraction of cells in G1 phase” value is 0.493. Same read-out and setting: the result for `CO[C@@H]1[C@@H](OC(N)=O)[C@@H](O)[C@H](Oc2ccc3c(O)c(NC(=O)c4ccc(O)c(CC=C(C)C)c4)c(=O)oc3c2C)OC1(C)C` [Novobiocin Na] (32.6456 µM) reads 0.513.

With `C[C@H]1O[C@@H](n2cc(F)c(=O)[nH]c2=O)[C@H](O)[C@@H]1O` [Doxifluridine] (81.2358 µM), the “fraction of cells in G1 phase” value is 0.479. On to `Cc1ccc(S(=O)(=O)NC(=O)NN2CC3CCCC3C2)cc1` (stereo not given) [Gliclazide] (61.8397 µM), for which the “fraction of cells in G1 phase” value turned out to be 0.51. As to `COC(=O)Nc1nc2cc([S+]([O-])c3ccccc3)ccc2[nH]1` (stereo not given) [Oxfendazole] (63.421 µM), the “fraction of cells in G1 phase” value was found to be 0.536.

As for `COC(=O)N[C@H](C(=O)N[C@@H](Cc1ccccc1)[C@@H](O)CN(Cc1ccc(-c2ccccn2)cc1)NC(=O)[C@@H](NC(=O)OC)C(C)(C)C)C(C)(C)C` [Atazanavir] (28.3739 µM), the “fraction of cells in G1 phase” value stood at 0.525. In the case of `CN/C(=N\c1ccc(C2=NNC(=O)CC2C)cc1)NC#N` (stereo not given) [Siguazodan] (70.3425 µM), the “fraction of cells in G1 phase” value came to 0.493. On the same count and under the same terms, the same measure for `Cc1scc2c1N(C(=O)CN1CCN(C)CC1)c1ccccc1NC2=O` [Telenzepine 2HCl] (53.9845 µM): 0.498; for `C=C1/C(=C\C=C2/CCC[C@]3(C)[C@@H]([C@H](C)CCCC(C)C)CC[C@@H]23)C[C@@H](O)C[C@@H]1O` [Alfacalcidol] (49.9188 µM): 0.606.
